# CHRM1 agonist: human M1 muscarinic receptor agonism. CHO-K1 hM1, Fluo-8 calcium fluorescence, agonist mode; 0% DMSO, 100% acetylcholine EC100. AID 588814. activation, % at 3 µM. hit rate 0.33% among 360,000;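 active = activation above the run's mean compound activation plus 3 SD, cut at about 16% in these data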;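 note: peak over basal fluorescence ratio within a 140 s kinetic read after compound addition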
# Target sequence (P11229 whole entry, looked up): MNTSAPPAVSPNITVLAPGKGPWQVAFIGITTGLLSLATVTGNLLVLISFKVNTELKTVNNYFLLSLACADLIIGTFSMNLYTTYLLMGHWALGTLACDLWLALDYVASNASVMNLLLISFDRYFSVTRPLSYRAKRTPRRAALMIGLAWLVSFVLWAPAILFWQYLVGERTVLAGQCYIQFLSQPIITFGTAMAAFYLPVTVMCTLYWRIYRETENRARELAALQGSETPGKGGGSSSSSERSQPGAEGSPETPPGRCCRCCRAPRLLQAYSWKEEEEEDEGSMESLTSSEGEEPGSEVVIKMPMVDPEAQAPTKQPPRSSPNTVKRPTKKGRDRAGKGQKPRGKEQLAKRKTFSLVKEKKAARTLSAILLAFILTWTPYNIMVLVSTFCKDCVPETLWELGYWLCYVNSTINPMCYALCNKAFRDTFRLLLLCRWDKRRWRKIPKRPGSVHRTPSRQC
# M1 PAM parental: nonselective activator or artifact in parental CHO-K1 calcium assay | ATP EC20, Fluo-8 calcium fluorescence; 0% at ATP EC20, 100% at ATP max | activation, % at 3 µM | hit rate 0.02% among 360,000;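 active = activation above the run cutoff, the mean activation of all test compounds plus 3 SD, cut at about 40% in these data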;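 note: peak over basal fluorescence ratio in a 140 s read after ATP addition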
# CHO-K1 Ca antag: counter-screen for M1 antagonists: effect in parental CHO-K1 cells. ATP-induced calcium, Fluo-8 fluorescence. inhibition, % at 3 µM. hit rate 0.6% among 360,000. AID 602250;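 active = inhibition above a per-plate cutoff, the plate's mean sample inhibition plus 3 SD, cut at about 24% in these data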
# CHRM1 PAM: positive allosteric modulators of human M1 muscarinic receptor | P11229 | CHO-K1 hM1, Fluo-8 calcium fluorescence, ACh EC20; 0% = ACh EC20, 100% = maximal ACh | activation, % at 3 µM | hit rate 0.088% among 360,000 | AID 588819; in the data active = activation above about 19%, passing the limit was not always enough
# CHRM1 antagonist: human CHRM1 antagonism; CHO-K1 hM1, Fluo-8 calcium fluorescence, ACh EC80 antagonist; P11229; inhibition, % at 3 µM; hit rate 1.3% among 360,000;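 active = percent inhibition above its own plate's cutoff, namely the mean of that plate's compound wells plus 3 SD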;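 note: peak over basal fluorescence ratio during 140 s after agonist addition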
# CHO-K1 Ca ag: M1 agonist counterscreen hit in parental CHO-K1 cells | Fluo-8 calcium fluorescence; scaled to maximal ATP response, vehicle zero | activation, % at 3 µM | hit rate 0.48% among 360,000; in the data active = activation above about 15%;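 note: untransfected CHO-K1 host cells lacking M1 receptor as counterscreen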
# A number is an active result; . = inactive; ! = not confirmed by another sample. The list is not random: actives were taken first. Their share in the collection is about 2.4%.
SMILES,CHRM1 agonist,M1 PAM parental,CHO-K1 Ca antag,CHRM1 PAM,CHRM1 antagonist,CHO-K1 Ca ag
O=C(NNC(=O)c1ccccc1F)c1cccc(S(=O)(=O)N2CCc3ccccc32)c1,.,.,.,.,38,.
CCCCCOc1ccc(C(=O)CCC(=O)N2CCCC2)cc1,.,.,.,.,22,.
Cc1[nH]c(=S)[nH]c(=O)c1Cc1ccccc1,.,.,.,.,.,.
CCN(CC)C(=O)c1ccc2nc([C@H]3C[C@H](O)[C@@H](CO)O3)[nH]c2c1,.,.,.,.,.,.
COc1ccc(C(CCNCc2ccc(OC)c(OC)c2)c2ccc(F)cc2)cc1 (stereo not drawn),.,.,.,.,.,17.9
CCOC(=O)c1[nH]cnc1C(=O)N1CCN(C(=O)OC(C)(C)C)CC1,.,.,.,.,.,.
COc1ccccc1NC(=O)CSc1nc(O)c(Cc2ccccc2)c(=O)[nH]1,.,.,.,.,.,.
CCc1c(C)sc(NC(=O)c2cc(-c3ccc(O)cc3)on2)c1C#N,.,.,32.6,.,.,.
NC(=O)c1ccsc1NC(=O)COC(=O)CSc1ccc(Cl)cc1,.,.,24,.,.,.
CN(C)c1ccc(/C=C(\C#N)C(=O)Nc2nc3c(s2)CCN(Cc2ccccc2)C3)cc1,21,.,.,.,35,.
CCCCNc1nc2c(c(=O)n(Cc3ccccc3)c(=O)n2C)n1C,.,.,.,.,.,.
CC1(c2ccc([N+](=O)[O-])cc2)Nc2ccccc2S1 (stereo not drawn),.,.,.,.,.,15
O=C(CSc1nnc(Cn2nnc3ccccc32)o1)N(Cc1ccc(Cl)cc1)c1ccccc1,.,.,.,.,20.1,.
O=[N+]([O-])c1ccc(C=CC=Cc2ccccc2)cc1,.,.,.,.,.,.
CC1CNCCN1S(=O)(=O)c1cccc2cnccc12 (stereo not drawn),42!,.,.,.,.,.
CC(=O)Nc1ccc(C(=O)OCCCOC(=O)c2ccc(NC(C)=O)cc2)cc1,.,.,.,.,.,.
Cc1nnc(-c2ccc(Cl)cc2)[nH]c1=O,.,.,.,.,.,.
CC(C(=O)Nc1ccc2c(c1)OCCO2)c1ccc([N+](=O)[O-])cc1 (stereo not drawn),41.8,.,.,.,.,17.3
CC(C)(C)N(Cc1cc2ccccc2[nH]c1=O)C(=O)c1cccc([N+](=O)[O-])c1,.,.,.,.,57.2,.
Cc1nn(-c2ccccc2)c2sc(-c3n[nH]c(=S)o3)cc12,.,.,24.6,.,.,.
COc1cc(OC)c(-c2c3cc(O)c(=O)cc-3oc3cc(O)c(O)cc23)cc1OC,385,.,68,.,74,258
Cc1cc(C)n(-c2ccccc2C#N)n1,.,.,25,.,.,.
Cc1csc2ncnc(N3CCN(S(=O)(=O)c4cccc(C(F)(F)F)c4)CC3)c12,.,.,26,.,47,.
O=C(CCN1C(=O)/C(=C/c2ccccc2F)SC1=S)NCCc1ccc(O)cc1,.,.,.,.,32,16
CC12CCC(=O)C=C1CCC1C2CCC2(C)C(C(=O)CO)CC(O)C12 (stereo not drawn),.,.,.,.,.,.
SMILES,CHRM1 agonist,M1 PAM parental,CHO-K1 Ca antag,CHRM1 PAM,CHRM1 antagonist,CHO-K1 Ca ag
O=C(Nc1ccccc1C(=O)N1CCCCC1)c1ccc(Cl)cc1Cl,.,.,.,.,.,.
COC(=O)c1ccc(OS(=O)(=O)c2ccc(NC(C)=O)cc2)cc1,.,.,24.4,.,.,.
COc1ccc(Nc2nc(Nc3ccc(OC)cc3)nc(-n3[nH]c(=O)c(C)c3C)n2)cc1,.,.,.,.,33,.
O=c1c2cc(C(F)(F)F)ccc2sn1-c1ccccc1,16.0,.,.,.,.,.
COc1ccccc1C(C)NC(=O)c1ccc(S(=O)(=O)NCc2ccco2)cc1 (stereo not drawn),.,.,.,.,.,.
CCN1CCN(c2ncnc3c2c(-c2ccccc2)cn3-c2ccc(F)cc2)CC1,.,.,.,.,.,.
COc1ccc(/C=N/NC(=O)c2nnn(-c3nonc3N)c2-c2cccc(OC)c2)cc1,38.5,.,.,.,.,.
Cc1cc(C)cc(NC(=O)c2ccc(CSc3nnnn3C)cc2)c1,.,.,.,.,27.9,.
O=C(O)c1[nH]c(-c2ccccc2)c2c1C(=O)N(C1CC1)C2=O,.,.,.,.,.,.
CC1(c2ccc([N+](=O)[O-])cc2)NC(=O)N(CC(=O)c2ccc3c(c2)OCO3)C1=O (stereo not drawn),36.8,.,.,.,.,30.1
COc1ccc(N2CCN(S(=O)(=O)CCNC(=O)c3cc(=O)c4ccccc4o3)CC2)cc1,.,.,.,.,.,.
CCC(C)(C)c1ccc(OCCCC[n+]2cccc(C)c2)c(C(C)(C)CC)c1,.,.,.,.,25.3,.
CC(C)(C)NC(=O)COc1coc(CN2CCN(C(=O)c3ccco3)CC2)cc1=O,.,.,.,.,.,.
Cc1cc(C)nc(N2CCCC(C(=O)NCC(c3ccccc3)c3ccccc3)C2)n1 (stereo not drawn),.,.,.,.,.,.
CCN(CC)CC#CC(C)(C)OC(C)=O,.,.,.,.,.,.
COc1ccc(CC(=O)OCC(=O)Nc2cccnc2Cl)cc1OC,.,.,.,.,35,.
CC1Cc2c([nH]c(=O)n(-c3ccccc3)c2=O)O1 (stereo not drawn),.,.,.,.,.,.
O=c1c2ccccc2sn1-c1ccccc1,.,.,.,.,.,.
CCOC(=O)C1CCCN(c2nc3c(C)cccn3c(=O)c2/C=C(\C#N)C(=O)NCc2ccco2)C1 (stereo not drawn),62,.,.,.,76,.
Cc1ccc(NC(Cc2cc(C)no2)c2ccccc2)cc1 (stereo not drawn),.,46.0,.,.,.,.
Cc1cc(/C=N/NC(N)=S)c(C)n1-c1ccc(Cl)cc1,.,.,.,.,.,17.9
CCCCn1nnnc1C(c1ccnc2ccccc12)N1CCN(C/C=C/c2ccccc2)CC1 (stereo not drawn),.,.,.,.,80,.
CC(C)(C)C(=O)Nc1nc(-c2ccc3c(c2)OCO3)cs1,.,.,.,.,.,15.4
COc1ccc(N2CCN(C(=O)COC(=O)CC(NC(N)=O)c3ccc(Cl)cc3)CC2)cc1 (stereo not drawn),.,.,.,.,.,.
CCN(C(=O)COC(=O)c1ccccc1Nc1ccccc1)c1c(N)n(Cc2ccccc2)c(=O)[nH]c1=O,.,.,.,.,.,.
CCCCC(=O)Nc1ccc(C(=O)Nc2nc(CC(=O)OCC)cs2)cc1,.,.,.,.,.,21

# Assay outcomes as filed in PubChem.
